Calls of active or inactive are those of the source.
What was measured:
[1] = tested on: Plasmodium falciparum Sir2 (PF13_0152, Sir2A); assay: Plasmodium falciparum Sir2A binding compounds – biochemical, small-molecule microarray, 635 nm fluorescence, primary screen (AID 1098); conditions: fluorescence 635 nm, higher = more signal;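 further: score merges spot fluorescence intensity with its signal-to-noise ratio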
[2] = probe aDKK1 binding to arrayed compounds – biochemical, biotinylated probe, 635/667 nm fluorescence, primary screen (AID 1099); conditions: small-molecule microarray, higher = more signal;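 further: score merges 667nm spot fluorescence with signal to noise across triplicate slides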
[3] = probe aCHRDL2 binding to arrayed compounds – biochemical, biotinylated probe, 635/667 nm fluorescence, primary screen (AID 1100); conditions: small-molecule microarray, higher = more signal
[4] = change in splice reporter luminescence, either direction, cell-based, HEK293, spliceosome inhibition project, primary screen (AID 1101); conditions: HEK293 splicing luciferase reporter, 24 h, higher = more signal, called active from +8 up or from −8 down;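 further: HEK293 cells carrying a splicing-competent luciferase reporter gene; test concentration not given here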
[5] = target: Fibroblast growth factor 10 (Homo sapiens) (UniProt O15520); assay: compounds binding fibroblast growth factor 10 – biochemical, small-molecule microarray, 635 nm fluorescence, primary screen (AID 1102); conditions: FGF10 binding, fluorescence 635 nm, higher = more signal
Fibroblast growth factor 10 (Homo sapiens), sequence (O15520 whole entry, looked up): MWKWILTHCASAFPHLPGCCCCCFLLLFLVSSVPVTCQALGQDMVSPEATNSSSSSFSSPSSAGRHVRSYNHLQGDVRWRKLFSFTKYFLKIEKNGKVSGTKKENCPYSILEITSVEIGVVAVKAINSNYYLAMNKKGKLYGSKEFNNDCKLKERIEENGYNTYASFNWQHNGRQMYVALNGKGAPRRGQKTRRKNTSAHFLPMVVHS

[6] = tested on: glycogen synthase kinase-3 (GSK3A per assay name; protocol says GSK3B); assay: compounds binding glycogen synthase kinase-3 – biochemical, small-molecule microarray, 635 nm fluorescence, GSK3A, primary screen (AID 1103); conditions: fluorescence 635 nm, higher = more signal; further: the record names both GSK3A and GSK3B
[7] = target: Epidermal growth factor receptor (Homo sapiens) (UniProt P00533); assay: compounds binding epidermal growth factor receptor – biochemical, small-molecule microarray, 635 nm fluorescence, primary screen (AID 1104); conditions: EGFR binding, higher = more signal;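 further: score merges 667 nm emission intensity with spot signal to noise over triplicate slides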
Epidermal growth factor receptor (Homo sapiens), sequence (P00533 whole entry, looked up): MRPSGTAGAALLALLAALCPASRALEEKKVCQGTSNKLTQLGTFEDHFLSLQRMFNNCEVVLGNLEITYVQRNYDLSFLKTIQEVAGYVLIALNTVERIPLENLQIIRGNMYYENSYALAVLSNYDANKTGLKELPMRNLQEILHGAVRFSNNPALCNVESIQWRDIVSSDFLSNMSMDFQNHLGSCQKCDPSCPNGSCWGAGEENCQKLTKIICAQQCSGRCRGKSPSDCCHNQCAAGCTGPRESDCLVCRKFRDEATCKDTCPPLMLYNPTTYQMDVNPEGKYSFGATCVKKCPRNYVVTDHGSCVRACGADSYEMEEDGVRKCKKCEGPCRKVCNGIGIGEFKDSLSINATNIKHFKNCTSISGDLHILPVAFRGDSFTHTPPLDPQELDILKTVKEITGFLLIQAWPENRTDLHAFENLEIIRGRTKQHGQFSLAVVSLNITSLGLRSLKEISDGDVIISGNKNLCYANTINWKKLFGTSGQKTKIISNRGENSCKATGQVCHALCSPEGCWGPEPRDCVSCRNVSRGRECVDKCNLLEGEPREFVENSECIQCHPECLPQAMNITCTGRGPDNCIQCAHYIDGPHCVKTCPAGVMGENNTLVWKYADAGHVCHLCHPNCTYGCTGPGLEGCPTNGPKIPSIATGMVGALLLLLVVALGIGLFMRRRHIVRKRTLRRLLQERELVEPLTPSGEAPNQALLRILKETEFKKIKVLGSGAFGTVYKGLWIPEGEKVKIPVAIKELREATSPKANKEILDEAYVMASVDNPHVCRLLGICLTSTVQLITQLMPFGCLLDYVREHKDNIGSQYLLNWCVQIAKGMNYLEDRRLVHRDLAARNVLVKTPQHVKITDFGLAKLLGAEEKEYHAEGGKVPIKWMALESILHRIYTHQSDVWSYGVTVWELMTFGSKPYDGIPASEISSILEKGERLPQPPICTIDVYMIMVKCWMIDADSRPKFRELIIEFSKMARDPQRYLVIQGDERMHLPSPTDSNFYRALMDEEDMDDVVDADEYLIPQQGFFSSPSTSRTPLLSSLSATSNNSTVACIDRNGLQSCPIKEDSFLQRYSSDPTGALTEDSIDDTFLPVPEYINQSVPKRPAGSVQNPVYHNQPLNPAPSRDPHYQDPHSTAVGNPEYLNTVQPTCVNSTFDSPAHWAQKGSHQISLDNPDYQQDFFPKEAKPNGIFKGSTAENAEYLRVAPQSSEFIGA

[8] = target: Follistatin-related protein 3 (Homo sapiens) (UniProt O95633); assay: compounds binding follistatin-related protein 3 – biochemical, small-molecule microarray, 635 nm fluorescence, primary screen (AID 1105); conditions: FSTL3 binding, higher = more signal;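 further: score merges emission near 667 nm and signal to noise per printed spot across three slides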
Follistatin-related protein 3 (Homo sapiens), sequence (O95633 whole entry, looked up): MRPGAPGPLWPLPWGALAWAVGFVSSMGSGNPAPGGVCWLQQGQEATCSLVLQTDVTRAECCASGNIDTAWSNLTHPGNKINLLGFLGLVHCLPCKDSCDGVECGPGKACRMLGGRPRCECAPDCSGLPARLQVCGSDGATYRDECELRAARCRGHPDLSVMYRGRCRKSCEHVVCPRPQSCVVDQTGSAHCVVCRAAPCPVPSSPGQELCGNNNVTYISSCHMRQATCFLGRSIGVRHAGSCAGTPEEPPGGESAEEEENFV

[9] = target: Dickkopf-related protein 1 (Homo sapiens) (UniProt O94907); assay: small molecules binding DKK1 protein – biochemical, small-molecule microarray, 635 nm fluorescence scan, primary screen (AID 1106); conditions: higher = more signal;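 further: score merges emission near 667 nm with signal to noise over three replicate slides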
Dickkopf-related protein 1 (Homo sapiens), sequence (O94907 whole entry, looked up): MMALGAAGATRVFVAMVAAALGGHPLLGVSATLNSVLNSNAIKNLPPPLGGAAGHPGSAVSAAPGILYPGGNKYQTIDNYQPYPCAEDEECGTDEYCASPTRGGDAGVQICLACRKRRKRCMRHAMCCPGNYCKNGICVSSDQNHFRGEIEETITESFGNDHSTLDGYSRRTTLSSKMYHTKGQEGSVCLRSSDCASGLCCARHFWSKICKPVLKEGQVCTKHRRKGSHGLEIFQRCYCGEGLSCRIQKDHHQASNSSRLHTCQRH

[10] = tested on: Inhibin beta A chain (activin A); assay: small molecules binding activin A – biochemical, small-molecule microarray, 635 nm fluorescence scan, primary screen (AID 1107); conditions: INHBA, higher = more signal;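 further: mouse activin A protein probed at 4.33 µg/mL on printed slides; score merges bound-protein fluorescence near 667 nm with spot signal-to-noise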
[11] = tested on: Human papillomavirus type 1a protein E7 (residues 44-93); assay: small molecules binding HPV E7 44-93 – biochemical, small-molecule microarray, residues 44-93, 635 nm fluorescence, primary screen (AID 1108); conditions: fluorescence 635 nm, higher = more signal;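 further: E7 fragment applied at 1 µg/mL in TBST for 1 h at 4 C; score combines spot fluorescence with its signal to noise ratio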
[12] = hepatitis C replication reporter changes, two-sided – Huh7 cells, luciferase reporter, HCV replication inhibitor project, primary screen (AID 1109); conditions: Huh7 HCV replicon luciferase reporter, 48 h; higher = more signal;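 further: huh7 hepatoma cells harbouring a luciferase neomycin HCV replicon reporter; luciferase luminescence as measure of HCV replicon replication; test concentration not given here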
[13] = target: Left-right determination factor 2 (Homo sapiens) (UniProt O00292); assay: small molecules binding LEFTY2 protein – biochemical, small-molecule microarray, 635 nm fluorescence scan, primary screen (AID 1110); conditions: higher = more signal
Left-right determination factor 2 (Homo sapiens), sequence (O00292 whole entry, looked up): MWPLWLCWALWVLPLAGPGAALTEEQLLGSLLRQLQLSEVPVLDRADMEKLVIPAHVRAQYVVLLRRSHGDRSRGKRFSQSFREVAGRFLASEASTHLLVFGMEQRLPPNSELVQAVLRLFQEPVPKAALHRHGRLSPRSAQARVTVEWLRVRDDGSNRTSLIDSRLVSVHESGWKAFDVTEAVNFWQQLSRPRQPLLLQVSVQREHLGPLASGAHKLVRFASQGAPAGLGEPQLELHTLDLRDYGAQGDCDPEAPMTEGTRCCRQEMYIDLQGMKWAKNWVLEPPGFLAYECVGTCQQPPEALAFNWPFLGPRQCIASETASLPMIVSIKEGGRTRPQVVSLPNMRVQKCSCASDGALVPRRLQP

[14] = target: Calmodulin-1 (Homo sapiens) (UniProt P0DP23); assay: small molecules binding calmodulin-1 with EGTA – biochemical, small-molecule microarray, Cy5-labelled CALM1, profiling panel (AID 1111); conditions: Cy5-CALM1 binding fluorescence, higher = more signal;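 further: labelled calmodulin applied in Tris saline Tween buffer holding calcium plus EGTA and DTT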
[15] = target: Calmodulin-1 (Homo sapiens) (UniProt P0DP23); assay: small molecules binding Ca-loaded calmodulin-1 – biochemical, small-molecule microarray, Cy5-labelled CALM1, plus calcium, artefact control for SMM control-protein annotation, profiling panel (AID 1112); conditions: Cy5-CALM1 binding fluorescence, higher = more signal;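 further: score merges spot fluorescence with signal to noise from triplicate slides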
[16] = probe aWnt5a binding to arrayed compounds – biochemical, biotinylated probe, 635/667 nm fluorescence, primary screen (AID 1113); conditions: small-molecule microarray, higher = more signal;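 further: score merges 667 nm fluorescence intensity with signal-to-noise per printed feature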
[17] = probe aShh binding to arrayed compounds – biochemical, biotinylated probe, 635/667 nm fluorescence, primary screen (AID 1114); conditions: small-molecule microarray, higher = more signal;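 further: probe is biotin-labelled aShh protein from a stem cell growth factor screen; measures binding of labelled protein to compounds printed on the slide; score merges feature fluorescence at 667 nm with signal-to-noise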
[18] = probe aNog binding to arrayed compounds – biochemical, biotinylated probe, 635/667 nm fluorescence, primary screen (AID 1115); conditions: small-molecule microarray, higher = more signal;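 further: probe is biotinylated aNog protein used at 0.15 µg/mL for 1 h at 4 C; z-score combines 667 nm fluorescence of each spot with its signal to noise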
[19] = target: Torsin-1A-interacting protein 1 (Homo sapiens) (UniProt Q5JTV8); assay: compound microarray binding of lysate hLAP1 – cell lysate, small-molecule microarray, COS7 lysate, 635/667 nm fluorescence, primary screen (AID 1116); conditions: 635 nm fluorescence, higher = more signal
Torsin-1A-interacting protein 1 (Homo sapiens), sequence (Q5JTV8 whole entry, looked up): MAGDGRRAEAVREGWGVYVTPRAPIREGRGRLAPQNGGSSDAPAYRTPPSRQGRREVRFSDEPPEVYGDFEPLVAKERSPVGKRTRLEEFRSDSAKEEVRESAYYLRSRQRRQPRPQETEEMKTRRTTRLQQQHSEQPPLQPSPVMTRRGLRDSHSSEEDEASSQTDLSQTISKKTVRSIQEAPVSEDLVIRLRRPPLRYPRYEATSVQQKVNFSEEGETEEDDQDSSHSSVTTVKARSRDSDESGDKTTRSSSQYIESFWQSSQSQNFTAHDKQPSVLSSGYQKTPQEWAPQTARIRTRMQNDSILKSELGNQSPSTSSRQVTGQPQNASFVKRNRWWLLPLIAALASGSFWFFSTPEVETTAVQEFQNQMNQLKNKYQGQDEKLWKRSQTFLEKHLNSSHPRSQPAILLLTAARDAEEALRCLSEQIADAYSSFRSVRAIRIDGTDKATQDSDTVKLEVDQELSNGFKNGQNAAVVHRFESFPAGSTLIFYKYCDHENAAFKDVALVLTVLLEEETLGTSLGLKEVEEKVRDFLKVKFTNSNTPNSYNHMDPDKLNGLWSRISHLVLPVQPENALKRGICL

[20] = target: Alpha-bungarotoxin (Bungarus multicinctus) (UniProt P60615); assay: compounds binding labelled alpha-BTX control protein – biochemical, small-molecule microarray, Alexa647 label, 635/667 nm fluorescence, artefact control for SMM control protein annotation, profiling panel (AID 1117); conditions: alpha-BTX-A647 binding fluorescence, higher = more signal
Alpha-bungarotoxin (Bungarus multicinctus), sequence (P60615 whole entry, looked up): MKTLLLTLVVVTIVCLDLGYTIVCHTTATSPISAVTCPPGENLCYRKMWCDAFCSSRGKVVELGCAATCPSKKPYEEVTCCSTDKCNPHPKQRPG

SMILES	composite z-score [1]	composite z-score [2]	composite z-score [3]	z-score [4]	composite z-score [5]	composite z-score [6]	composite z-score [7]	composite z-score [8]	composite z-score [9]	composite z-score [10]	composite z-score [11]	z-score [12]	composite z-score [13]	composite z-score [14]	composite z-score [15]	composite z-score [16]	composite z-score [17]	composite z-score [18]	composite z-score [19]	composite z-score [20]
CC(C)N1C(=O)c2ccccc2[C@@H](C(=O)NCC(F)(F)F)[C@@H]1c1ccc(CO)cc1	0.861	-0.0674	0.53	0.655 (inactive)	-0.746	-0.871	-0.318	-0.464	-0.459	0.935	0.124	0.568	0.0101	-0.257	-0.224	-0.0334	-0.0626	0.128	0.287	-0.143
O=C(NC1CC1)[C@@H]1c2ccccc2C(=O)N(Cc2ccc(OC(F)(F)F)cc2)[C@H]1c1ccc(CO)cc1	0.572	-0.082	0.111	-0.599 (inactive)	0.567	-0.589	0.0972	0.301	0.864	0.301	1.13	-1.06	0.108	0.168	1.06	-0.0758	-0.0735	-0.399	-0.436	-0.258
COC(=O)[C@@]1(Cc2ccc(OC)cc2)[C@H]2c3cc(C(=O)N(C)C)[nH]c3C[C@H]2CN1C(=O)c1ccccc1	1.03	0.416	0.564	0.569 (inactive)	1.12	-0.54	-0.144	-0.273	-0.465	0.0999	-0.65	-0.536	-0.228	-0.0912	-0.242	-0.176	0.128	0.516	-0.223	0.0334
CC(C)=CCCC=C(C)C(O)C1C=CC2C(=O)N(c3ccccc3)C(=O)C2N1Nc1ccc(C#N)cc1 (stereo not given)	0.669	0.473	0.722	-0.403 (inactive)	0.569	1.3	0.411	1.29	0.0902	1.16	1.4	-1.96	-0.111	1.46	-0.175	-0.0459	-0.0769	-0.468	0.217	0.82
COc1cc(OC)c(C(O)C2C=CC3C(=O)N(c4ccccc4)C(=O)C3N2Nc2ccc(C(C)C)cc2)cc1Br (stereo not given)	0.891	0.671	0.605	-0.603 (inactive)	0.909	1.3	0.21	0.839	0.245	0.735	1.22	-0.533	0.513	1.34	0.382	0.238	0.158	1.68	0.695	1.92
CC=CC(O)C1C=CC2C(=O)NC(=O)C2N1Nc1ccc(Cl)cc1Cl (stereo not given)	0.547	0.171	0.55	1.9 (inactive)	0.506	-1.11	0.277	0.46	0.522	1.42	0.342	-0.0813	0.483	0.498	0.0224	-0.0194	0.199	0.353	0.685	0.64
Cc1ccc(F)cc1S(=O)(=O)N[C@H]1CCN(Cc2ccc(OC(C)C)cc2)C1	1.23	-0.322	-0.747	-0.24 (inactive)	0.44	0.0619	-0.437	0.195	0.577	-0.22	1.34	-3.4	0.379	-0.781	-1.43	-0.187	-0.0959	-0.131	0.228	-0.494
C=C(C)[C@@H]1CC=C(C(O)C2C=CC3C(=O)N(C)C(=O)C3N2Nc2ccc([N+](=O)[O-])cc2[N+](=O)[O-])CC1 (stereo not given in full)	0.626	0.989	1.05	1.86 (inactive)	0.85	1.28	0.963	1.04	0.0615	1.35	1.45	-0.44	0.265	0.79	0.441	0.101	0.302	1.46	0.958	1.95
COC(=O)[C@@]1(Cc2ccccc2)N=C(c2ccc(OCCCO)cc2)O[C@H]1c1ccccc1CN=[N+]=[N-]	1.61	0.287	0.652	12.9 (active)	0.722	0.893	-0.0505	0.323	0.21	1.09	1.36	-3.42	0.024	-0.0422	-0.193	-0.0792	-0.153	-0.593	0.757	0.537
